Values joined by “and” are separate entries in the source; they are usually repeats but may differ in a detail not shown here. Equal values may be shown once. The whole screen tested about 5,500 compounds, of which about 2,000 (36%) were called active. Not shown: some 18% with an inconclusive outcome. Rule as the data show it: active = normalized growth mostly below about 0.91 (no sharp cut-off); inconclusive = no clear call, values can overlap the other calls; inactive = mostly above about 0.92. The list shows a part of the results.
Experiment: chemical genetic growth profiling, strain panel (AID 1159580);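 also: tested at 20 µM; growth read once vehicle control cultures reached saturation at 30 °C; 1 = growth at the plate median or of vehicle wells; lower values mean less growth of the strain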
Conditions: S. cerevisiae deletion strains, growth OD

Measured: normalized growth

CN/C(=C\[N+](=O)[O-])NCCSCc1ccc(CN(C)C)o1
inactive: locus YAL021C, strain ccr4, active compounds read low 0.979 | locus YAL026C, strain drs2, active compounds read low 0.99 | locus YAL030W, strain snc1, active compounds read low 1 | locus YAL040C, strain CLN3, active compounds read low 1 | locus YBL061C, strain skt5, active compounds read low 0.974 | locus YBR009C, strain hhf1, active compounds read low 0.998 | locus YBR021W, strain FUR4, active compounds read low 1.04 | locus YBR023C, strain chs3, active compounds read low 0.989 | locus YBR171W, strain sec66, active compounds read low 0.989 | locus YBR229C, strain ROT2, active compounds read low 1.02 | locus YBR231C, strain swc5, active compounds read low 0.977 | locus YBR279W, strain paf1, active compounds read low 0.991 | locus YCL011C, strain gbp2, active compounds read low 0.984 | locus YCL016C, strain dcc1, active compounds read low 0.986 | locus YCL029C, strain bik1, active compounds read low 1 | locus YCL061C, strain MRC1 (second series), active compounds read low 1.01 | locus YCL069W, strain vba3, active compounds read low 0.973 | locus YCR088W, strain abp1, active compounds read low 0.976 | locus YDL005C, strain med2, active compounds read low 0.977 | locus YDL035C, strain GPR1, active compounds read low 1.04 | locus YDL040C, strain nat1, active compounds read low 0.99 | locus YDL074C, strain BRE1, active compounds read low 1.07 | locus YDL101C, strain DUN1, active compounds read low 1.03 | locus YDL134C, strain PPH21, active compounds read low 1.03 | locus YDL185W, strain tfp1, active compounds read low 0.987 | locus YDL192W, strain arf1, active compounds read low 0.989 | locus YDR001C, strain nth1, active compounds read low 0.982 | locus YDR069C, strain doa4, active compounds read low 0.97 | locus YDR101C, strain arx1, active compounds read low 1.01 | locus YDR137W, strain rgp1, active compounds read low 0.975 | locus YDR150W, strain NUM1, active compounds read low 1.02 | locus YDR159W, strain sac3, active compounds read low 0.94 | locus YDR162C, strain NBP2, active compounds read low 1.02 | locus YDR195W, strain ref2 0.943 | locus YDR297W, strain sur2, active compounds read low 0.972 | locus YDR318W, strain mcm21, active compounds read low 0.991 | locus YDR334W, strain swr1, active compounds read low 0.977 | locus YDR335W, strain msn5, active compounds read low 0.998 | locus YDR363W, strain ESC2, active compounds read low 1 | locus YDR388W, active compounds read low 0.995 | locus YDR392W, strain spt3, active compounds read low 0.993 | locus YDR502C, strain sam2, active compounds read low 0.997 | locus YEL003W, strain gim4, active compounds read low 0.992 | locus YEL037C, strain rad23, active compounds read low 0.986 | locus YEL061C, strain CIN8 (second series), active compounds read low 0.977 | locus YEL061C, strain CIN8, active compounds read low 1.01 | locus YER002W, strain NOP16, active compounds read low 0.988 | locus YER015W, strain faa2, active compounds read low 0.995 | locus YER016W, strain bim1, active compounds read low 0.973 | locus YER110C, active compounds read low 1 | locus YER111C, strain swi4, active compounds read low 0.992 | locus YER155C, strain BEM2 (second series), active compounds read low 0.973 | locus YER155C, strain BEM2, active compounds read low 1.01 | locus YER167W, strain BCK2, active compounds read low 1.02 | locus YFR010W, strain ubp6, active compounds read low 0.99 | locus YGL078C, strain dbp3, active compounds read low 0.986 | locus YGL086W, strain mad1, active compounds read low 0.999 | locus YGL167C, strain pmr1, active compounds read low 0.987 | locus YGL173C, strain kem1, active compounds read low 0.989 | locus YGL227W, strain vid30, active compounds read low 0.978 | locus YGL240W, strain doc1, active compounds read low 0.996 | locus YGL248W, strain PDE1, active compounds read low 1.04 | locus YGL253W, strain hxk2, active compounds read low 0.993 | locus YGR078C, strain PAC10, active compounds read low 0.997 | locus YGR135W, strain pre9, active compounds read low 0.98 | locus YGR252W, strain gcn5, active compounds read low 0.984 | locus YHR013C, strain ard1, active compounds read low 0.952 | locus YHR027C, strain rpn1, active compounds read low 1.01 | locus YHR030C, strain SLT2, active compounds read low 1.02 and 0.986 | locus YHR079C, strain IRE1 (second series), active compounds read low 0.982 | locus YHR079C, strain IRE1, active compounds read low 0.999 | locus YHR094C, strain hxt1, active compounds read low 0.983 | locus YHR129C, strain ARP1, active compounds read low 1.02 | locus YHR142W, strain chs7, active compounds read low 0.99 | locus YHR200W, strain rpn10, active compounds read low 0.984 | locus YIL066C, strain RNR3, active compounds read low 1.04 | locus YIL073C, strain SPO22, active compounds read low 0.98 | locus YIL125W, strain kgd1, active compounds read low 0.984 | locus YIR030C, strain dcg1, active compounds read low 0.988 | locus YJL092W, strain hpr5, active compounds read low 0.979 | locus YJL095W, strain BCK1 (second series), active compounds read low 0.995 | locus YJL095W, strain BCK1, active compounds read low 1.05 and 0.995 | locus YJL115W, strain asf1, active compounds read low 0.986 | locus YJL129C, strain trk1, active compounds read low 0.957 | locus YJL134W, strain LCB3, active compounds read low 1.01 | locus YJL154C, strain vps35, active compounds read low 0.973 | locus YJL164C, strain tpk1, active compounds read low 0.996 | locus YJL166W, strain qcr8, active compounds read low 0.985 | locus YJL168C, strain set2, active compounds read low 0.988 | locus YJL187C, strain SWE1 (second series), active compounds read low 1.04 | locus YJL187C, strain SWE1, active compounds read low 0.977 | locus YJR043C, strain POL32, active compounds read low 1.05 | locus YJR066W, strain TOR1, active compounds read low 0.944 | locus YJR075W, strain HOC1, active compounds read low 0.996

Reference: PubChem BioAssay AID1159580 (chemical genetic matrix, 2015)
